# Measurements as given in a collection of fitness landscapes (doi:10.1016/j.celrep.2020.107928).
# Over roughly 81,000 sequences, “one-hybrid fitness for binding parS DNA” has its median near -0.17; the highest 2% begin near 0.51. For the sample, the highest values were picked, then their nearest neighbours and some sequences at random.
# B1: Caulobacter ParB omega fusion; a variant is named by its letters at X, in order, B8GW30 (parent)
# chain: MESVVVGEPGMSEGRRGLGRGLSALLGEVDAAPAQAPGEQLGGSREAPIEILQRNPDQPRRTFREEDLEDLSNSIREKGVLQPILVRPSPDTAGEYQIVAGERAWRAAQRAGLKTVPIMVRELDDLAVLEIGIIENVQRADLNVLEEALSYKVLMEKFERTQENIAQTIGKSXSHVANXMRLLXLPDEVQSYLVSGELTAXHARAIAAAADPVALAKQIIEGGLSVRETEALARKAPNLSAGKSKGGRPPRVKDTDTQALESDLSSVLGLDVSIDHRGSTGTLTITYATLEQLDDLCNRLTRGI
# Variants of: B1
# Assay: one-hybrid fitness for binding parS DNA (scaled: cognate 1, non-cognate 0); higher = stronger binding
# Conditions: with parS DNA site
# Outline: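 Selection: bacterial one-hybrid in E. coli USO, HIS3 reporter with the site 19 bp from the promoter, 48 hours at 37°C on M9-minus-histidine plus 0.1 mM IPTG and 5 mM 3-AT. Libraries were Caulobacter ParB with four randomised specificity codons, sequenced on Illumina before and after selection. Fitness is the rescaled log change in variant-to-wild-type read ratio, anchored to the cognate and non-cognate sites.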
row,Variant,one-hybrid fitness for binding parS DNA
1,QTVF,≤ 0.2
2,RIKD,≤ 0.2
3,RIKS,0.822
4,RIVP,≤ 0.2
5,RIVS,1.01
6,RIKP,≤ 0.2
7,RIVD,≤ 0.2
8,NSRE,≤ 0.2
9,AKIQ,≤ 0.2
10,TIGL,≤ 0.2
11,RAGD,≤ 0.2
12,RCGS,0.945
13,RFGS,0.969
14,RFGN,0.435
15,RPGS,≤ 0.2
16,RAGN,0.448
17,RAGS,0.989
18,RCGP,≤ 0.2
19,RFGH,0.245
20,RMGS,0.988
21,RMGP,0.235
22,RMGD,≤ 0.2
23,SGNV,≤ 0.2
24,PNMM,≤ 0.2
25,SVIY,≤ 0.2

row,Variant,one-hybrid fitness for binding parS DNA
1,CGSR,≤ 0.2
2,AIHE,≤ 0.2
3,NKPL,≤ 0.2
4,WVGM,≤ 0.2
5,CMEW,≤ 0.2
6,NDFI,≤ 0.2
7,KPTT,≤ 0.2
8,WGPD,≤ 0.2
9,RKGD,≤ 0.2
10,RIGP,≤ 0.2
11,RKGS,0.833
12,RHGN,0.363
13,RTGD,≤ 0.2
14,RKGN,0.429
15,RIGN,0.477
16,RHGD,≤ 0.2
17,RTGN,0.44
18,RIGS,0.959
19,RTGS,0.92
20,RHGS,0.888
21,NELG,≤ 0.2
22,VCTS,≤ 0.2
23,QDQT,≤ 0.2
24,APQI,≤ 0.2
25,TGHY,≤ 0.2

row,Variant,one-hybrid fitness for binding parS DNA
1,LTYE,≤ 0.2
2,FDTS,≤ 0.2
3,VQYL,≤ 0.2
4,GTNP,≤ 0.2
5,RIGY,0.51
6,RSGN,0.46
7,RSGD,≤ 0.2
8,RSGS,0.983
9,RCGY,0.43
10,LCDD,≤ 0.2
11,TNCY,≤ 0.2
12,FSDT,≤ 0.2
13,KCRM,≤ 0.2
14,RMPT,0.625
15,RMPR,≤ 0.2
16,RMIQ,≤ 0.2
17,RMIT,0.752
18,RMPH,≤ 0.2
19,RMIK,≤ 0.2
20,VQYW,≤ 0.2
21,INEC,≤ 0.2
22,RQWY,0.418
23,TEPE,≤ 0.2
24,RCAC,1.02
25,RSAC,0.932

row,Variant,one-hybrid fitness for binding parS DNA
1,REAC,≤ 0.2
2,RSAN,0.426
3,RPAC,≤ 0.2
4,RSAH,0.226
5,IILS,≤ 0.2
6,TCRI,≤ 0.2
7,KHHT,≤ 0.2
8,HMNT,≤ 0.2
9,RTIK,≤ 0.2
10,RTPG,0.764
11,RTIF,0.233
12,RTPQ,≤ 0.2
13,RTIG,0.98
14,RTPP,≤ 0.2
15,KRWW,≤ 0.2
16,KLNR,≤ 0.2
17,RHAA,0.534
18,RHFA,0.516
19,NHAA,≤ 0.2
20,VDYT,≤ 0.2
21,NQNT,≤ 0.2
22,HAPR,≤ 0.2
23,EKTR,≤ 0.2
24,PFKA,≤ 0.2
25,RHKA,0.692

row,Variant,one-hybrid fitness for binding parS DNA
1,RPKA,≤ 0.2
2,RWVA,0.329
3,RFVA,0.44
4,RGKA,0.475
5,RWYA,0.348
6,RCKA,0.844
7,RFKA,0.571
8,RHVA,0.499
9,RWKA,0.574
10,DHKA,≤ 0.2
11,KSVS,≤ 0.2
12,ATSF,≤ 0.2
13,PVTI,≤ 0.2
14,GNRN,≤ 0.2
15,MTHT,≤ 0.2
16,IATE,≤ 0.2
17,RDKA,≤ 0.2
18,REKA,≤ 0.2
19,RSKA,0.716
20,QRTQ,≤ 0.2
21,GFIG,≤ 0.2
22,RLSK,≤ 0.2
23,RLGT,0.925
24,RLRR,≤ 0.2
25,RLST,0.939

row,Variant,one-hybrid fitness for binding parS DNA
1,RLWP,0.201
2,RLGF,0.278
3,RLRM,0.376
4,RLWH,0.3
5,RLRT,0.834
6,RLGR,≤ 0.2
7,RLSM,0.329
8,RLWT,0.889
9,FKLC,≤ 0.2
10,YRAS,0.283
11,WVWC,≤ 0.2
12,TRNR,≤ 0.2
13,QCLA,≤ 0.2
14,HCDK,≤ 0.2
15,RLQT,0.946
16,RLQF,0.229
17,RLQK,≤ 0.2
18,RLCP,≤ 0.2
19,RLLP,≤ 0.2
20,RLLD,0.231
21,RLCD,≤ 0.2
22,RLYT,0.943
23,RLYM,0.364
24,RLYQ,≤ 0.2
25,RLCT,0.923

row,Variant,one-hybrid fitness for binding parS DNA
1,RLLT,0.961
2,YINM,≤ 0.2
3,QHNA,≤ 0.2
4,HQSH,≤ 0.2
5,KQRG,≤ 0.2
6,FYRR,≤ 0.2
7,EMVC,≤ 0.2
8,TCPF,≤ 0.2
9,RLHT,0.937
10,RLHR,≤ 0.2
11,RLHY,0.473
12,RHNR,≤ 0.2
13,RHYP,≤ 0.2
14,REQG,≤ 0.2
15,RHNF,≤ 0.2
16,RHIG,0.705
17,RHYD,≤ 0.2
18,RHQG,0.973
19,RHPG,0.451
20,RHNG,0.953
21,RHIF,≤ 0.2
22,RHQR,≤ 0.2
23,RHYG,0.95
24,HCSV,≤ 0.2
25,DCCS,≤ 0.2

row,Variant,one-hybrid fitness for binding parS DNA
1,HYWT,≤ 0.2
2,QSAL,≤ 0.2
3,FRKP,≤ 0.2
4,GIVG,≤ 0.2
5,PFTT,≤ 0.2
6,ALPV,≤ 0.2
7,QCAF,≤ 0.2
8,RHDG,0.917
9,RHCK,≤ 0.2
10,RHDD,≤ 0.2
11,RHDN,0.33
12,RHHG,0.967
13,RHLG,0.967
14,RHLQ,≤ 0.2
15,RHHQ,≤ 0.2
16,RHCG,0.95
17,RHHK,≤ 0.2
18,RHLF,0.23
19,RHCM,≤ 0.2
20,KRLV,≤ 0.2
